The whole screen tested about 2,400 compounds, of which fewer than 10 were called active. Another 1% or so got no clear call; they are omitted. The list is a sample of the results. A number with no mark means an inactive call.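 Rule for the calls: active = highest replicate activation at or above 34% and every replicate reaching that threshold; inconclusive = meets only one of the two criteria; inactive = meets neither criterion.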
target: Protein FosB (Mus musculus) (UniProt P13346); assay: enhancers of delta FosB homodimer–AP-1 oligo binding – biochemical, fluorescence polarization, TAMRA-CDK5 oligo, cherry-picked samples, confirmation (AID 588690); details: purified delta FosB, at 24.9 µM, hits give high values, normalised: neutral wells 0, positive control 100;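 note: higher polarization means more probe DNA bound by delta FosB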
Sequence (P13346 whole entry, looked up): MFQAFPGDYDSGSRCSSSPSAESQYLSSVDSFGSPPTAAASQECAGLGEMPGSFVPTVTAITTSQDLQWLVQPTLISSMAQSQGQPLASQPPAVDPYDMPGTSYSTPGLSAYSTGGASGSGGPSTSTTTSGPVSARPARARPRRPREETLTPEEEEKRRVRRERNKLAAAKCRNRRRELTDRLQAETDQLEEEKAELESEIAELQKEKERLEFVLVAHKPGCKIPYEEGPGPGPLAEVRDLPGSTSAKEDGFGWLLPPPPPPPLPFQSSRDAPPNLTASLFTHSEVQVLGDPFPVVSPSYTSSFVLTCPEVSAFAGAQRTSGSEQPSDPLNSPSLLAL

Structure (SMILES) | activation [%]
CN(CC(=O)Nc1ccc(Cl)cc1)C(=O)CNC(=O)c1ccc2ccccc2c1 | 6.82
C#CCOCCOCCOCCNc1nc(N2CCN(C(=O)C([C@@H](C)O)n3cc([C@@H](N)CCCCN)nn3)CC2)nc(N2CCN(C(=O)[C@H](CCCCN)n3cc(CN)nn3)CC2)n1 (stereo partly specified) | -0.353
Cc1nn(Cc2ccc(Cl)cc2)c(Cl)c1/C=N/NC(=O)CNc1ccccc1F | 1.57
Cc1ccc(C)c(NC(=O)C(OC(=O)c2ccc(C)s2)c2ccccc2)c1 (stereo unspecified) | -0.981
Nc1nc(COC(=O)CCC(=O)c2ccc(Cl)cc2)nc(Nc2ccccc2)n1 | 0.207
COc1ccc(Cn2c(=S)[nH]c3cc(C(=O)N4CCCCC4)ccc3c2=O)cc1 | -2.01
COc1ccc(-c2cc(=O)oc3cc(OC(C)C(=O)Nc4ccc(CN5CCOCC5)cc4)ccc23)cc1 (stereo unspecified) | 0.361
Cc1cc(NC(=O)CSc2nc3cc(Cl)ccc3c(=O)n2Cc2ccco2)no1 | 3.74
O=C(Nc1nc(-c2ccc(-c3ccccc3)cc2)cs1)c1cnccn1 | 5.91
O=C(Cn1nnc(-c2ccccc2)n1)NCc1ccc2c(c1)OCO2 | 5.36
Cc1sc2ncnc(N3CCC(C(=O)Nc4nc5ccc(Cl)cc5s4)CC3)c2c1C | 5.08
CC(Sc1nc(-c2ccccc2)cc(C(F)(F)F)n1)C(=O)Nc1ccc2c(c1)OCO2 (stereo unspecified) | 0.405
COc1ccc2nc(/N=C(\N)NC(=O)Nc3ccccc3)nc(C)c2c1 | -5.43
COc1ccc(-n2c(SCC(=O)Nc3sc4c(c3C#N)CCCC4)nnc2-c2ccc(O)cc2)cc1 | 2.22
O=C(Cc1nc2ccccc2[nH]c1=O)c1ccc(Cl)cc1 | 3.64
CCCCNC(=O)C(C)N(CCN(C)C)C(=O)CCCCCN1C(=O)NC(c2ccc(Cl)cc2)C(C(=O)OCc2ccccc2)=C1C (stereo unspecified) | 3.97
O=C(/C=C/c1ccc(F)cc1)NCCNC(=O)/C=C/c1ccc(F)cc1 | 5
COc1cccc(CNC(=O)c2nnn(CC(=O)Nc3cc(C)ccc3C)c2N)c1 | 0.657
CC(=O)Nc1ccc(NC(=O)C(NS(=O)(=O)c2ccc3c(c2)OCCO3)C(C)C)cc1 (stereo unspecified) | 2.35
COc1ccc(NS(=O)(=O)c2ccc(NC(=O)c3ccc(N(C)S(C)(=O)=O)cc3)cc2)cc1 | -1.03
O=C(Nc1ccc2ccccc2c1)/C(=C/c1cccc(Br)c1)NC(=O)c1ccco1 | 5.71
